# Source: PubChem BioAssay AID720690 (Broad Institute, 2013)
# Results with a measured potency or affinity are listed apart. Calls of active or inactive are those of the source.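 How the source made its calls: active means every repeat run showing a signal drop whose fitted half-maximal concentration is at most twice the top tested concentration; inconclusive means repeat runs disagree, or flat partial drop, or poor fit; inactive means the rest.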
# Experiment: general mammalian cell viability loss – activator set, cherry-pick, cytotoxicity control for miR-122 modulator project, dose response (AID 720690);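 further: 0% = neutral control wells and -100% = MG132 cytotoxic control wells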
# Settings: HEK293T viability, CellTiter-Glo luminescence, 48 h; series mostly up to 26 µM; activity change, negative = cytotoxicity: at the top concentration
row,Compound,"activity change, negative = cytotoxicity"
1,COC(=O)C[C@H]1CC[C@@H]2[C@@H](COc3ccc(NC(=O)Nc4cccc(F)c4)cc3C(=O)N2C)O1,-5.97% (inactive)
2,NC(=O)c1cn(-c2ccccc2)nc1-c1cc2ccccc2oc1=O,-23.6% (inactive)
3,O=C(Cc1cccnc1)N1[C@@H](CO)[C@@H]2c3ccccc3NC[C@@H]21,-12.6% (inactive)
4,CN(C)CCCNC(=O)C[C@H]1CC[C@H]2[C@H](COc3ccc(NC(=O)NC4CCCC4)cc3C(=O)N2C)O1,3.63% (inactive)
5,COc1ccc2[nH]c(=O)c(COC(=O)c3ccco3)cc2c1,-0.84% (inactive)
6,C/C=C/c1ccc([C@H]2[C@@H](CNC(=O)CC)N(Cc3ccccn3)[C@H]2CO)cc1,-11.2% (inactive)
7,O=C(c1cccnc1)N1C[C@H]2[C@@H](c3ccccc31)[C@H](CO)N2C(=O)Nc1ccccc1,0.123% (inactive)
8,COc1ccc(-c2ccc3c(c2)O[C@H](CN(C)C(=O)Nc2ccccc2F)[C@H](C)CN([C@@H](C)CO)S3(=O)=O)cc1,-12.4% (inactive)
9,CN1C(=O)c2cc(NC(=O)c3cccc(C(F)(F)F)c3)ccc2OC[C@@H]2O[C@@H](CC(=O)NCCN3CCCC3)CC[C@@H]21,9.28% (inactive)
10,COc1cccc(NC(=O)Nc2ccc3c(c2)C(=O)N(C)C[C@@H](OC)[C@@H](C)CN[C@H](C)CO3)c1,-1.4% [at 23.5 µM] (inactive)
11,CN1C(=O)c2cc(NC(=O)c3cccc(F)c3)ccc2OC[C@@H]2O[C@@H](CC(=O)O)CC[C@@H]21,-6.33% [at 23.5 µM] (inactive)
12,COCC(=O)Nc1ccc2c(c1)C(=O)N(C)[C@H]1CC[C@@H](CC(=O)NC3CCCC3)O[C@H]1CO2,9.16% (inactive)
13,COCC(=O)NC[C@H]1N[C@H](CO)[C@H]1c1ccc(C2=CCCC2)cc1,-5.57% (inactive)
14,CN1C(=O)c2cc(NC(=O)c3cccc(F)c3)ccc2OC[C@@H]2O[C@H](CC(=O)O)CC[C@@H]21,-7.57% [at 23.5 µM] (inactive)
15,CCCNC(=O)C[C@H]1CC[C@H]2[C@@H](COc3ccc(NC(=O)c4cc(F)cc(F)c4)cc3C(=O)N2C)O1,1.72% (inactive)
16,C/C=C/c1ccc([C@H]2[C@H](CO)N(C(C)=O)[C@H]2CN(C)C(=O)c2ccccn2)cc1,5.37% (inactive)
17,O=C(Nc1ccc(F)cc1)N1C[C@@H]2[C@H](c3ccccc31)[C@H](CO)N2C(=O)Cc1ccccc1,3.89% [at 23.5 µM] (inactive)
18,CC(C)C(=O)Nc1ccc2c(c1)C(=O)N(C)[C@@H]1CC[C@H](CC(=O)N[C@H](C)c3ccccc3)O[C@@H]1CO2,0.742% (inactive)
19,CC(C)(C)c1cc(NCCCn2ccnc2)n2ncc(-c3ccc(Cl)cc3)c2n1,2.97% (inactive)
20,COc1ccc(C#Cc2ccc3c(c2)O[C@H](CN(C)C(=O)CN2CCOCC2)[C@H](C)CN([C@@H](C)CO)S3(=O)=O)cc1,-13% (inactive)
21,CCC(=O)N(C)C[C@H]1Oc2cc(C#Cc3ccccc3)ccc2S(=O)(=O)N([C@@H](C)CO)C[C@H]1C,-24.3% (inactive)
22,COCC(=O)N1C[C@H]2[C@@H](c3ccccc31)[C@H](CO)N2C(=O)Nc1ccccc1Cl,-7.62% (inactive)
23,CN1C(=O)c2cc(NC(=O)c3cccc(C(F)(F)F)c3)ccc2OC[C@H]2O[C@H](CC(=O)NCCN3CCCC3)CC[C@H]21,-2.32% (inactive)
24,CC(=O)Nc1ccc2c(c1)C(=O)N(C)[C@H]1CC[C@H](CC(=O)NC3CCCCC3)O[C@@H]1CO2,-5.08% (inactive)
25,CCCc1ccc(S(=O)(=O)NCCc2ccncc2)cc1,-8.93% (inactive)
26,CNC(=O)C[C@H]1CC[C@H]2[C@@H](COc3ccc(NC(=O)C(C)C)cc3C(=O)N2C)O1,-14.9% (inactive)
